Screening data (PubChem BioAssay)
The sample as a whole holds a higher share of hits than the screen did.
HT1080 IDH1KD tx – HT-1080 IDH1 knockdown cell toxicity (counter line); HT-1080 IDH1 knockdown viability, ATP luminescence, 48 h; Potency, µM (highest dose often 46.1 µM), for the others: top-dose activity, negative = toxicity, actives largely listed as cytotoxic; 360,000 tested, 2% active; AID 686971;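 further: potency means the concentration at half of the fitted maximal effect; 0% = DMSO wells and -100% = cell-free medium wells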
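Knockdown cells (IDH1KD HT-1080) received compounds 2 h after plating at 750 cells/well and were kept 48 h at 37 °C in 5% FBS RPMI. A CellTiter-Glo luminescence read gave % activity for curve fitting.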
IL1B secr inh – inflammasome signaling inhibition, IL-1 beta readout. THP-1 LPS/ATP IL-1B secretion, AlphaLISA, 16 h; active compounds read low. activity change, % at 57.5 µM. 360,000 tested, 4.7% active; in the data active means activity change below about -50%; inconclusive means mostly about -30% to -49%
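Secreted IL-1B measured by AlphaLISA bead assay after 16 h compound exposure of THP-1 cells; compounds (final up to 57.5 uM) added 1 h before LPS (250 ng/mL) and ATP (1.25 mM) stimulation; lower signal means less secretion.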
DT40 TDP1 CPT – DT40-hTDP1 cell growth loss with CPT; chicken DT40 Tdp1-/-;hTDP1 cells + 20 nM CPT, ATP luminescence, 48 h; AID 686979; 420,000 tested, 12% active; Potency, µM (top dose mostly 46.2 µM), for the others: top-dose activity change, negative = growth inhibition, usual class: inhibitors; further: potency means the concentration at half of the fitted maximal effect; nearly all actives have a fitted effect of over 55% in size
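Cell growth measured by CellTiter-Glo luminescence after a minimum 48 h, 37 C compound exposure with 20 nM CPT in Tdp1-knockout DT40 cells stably expressing hTDP1, seeded 400/well; qHTS titration format.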
HT1080-NT tox – kills 2HG-producing HT-1080-NT fibrosarcoma cells. Potency, µM (series often up to 46.1 µM), for the others: top-dose activity, negative = less viability, actives largely listed as cytotoxic. AID 686970. 360,000 tested, 1.6% active. HT-1080-NT fibrosarcoma viability, CellTiter-Glo ATP luminescence, 48 h;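 further: NT is the 2HG producing partner of a matched IDH1 knockdown line; potency means the concentration at half of the fitted maximal effect; 0% = DMSO-treated cells and -100% = media-only wells without cells; nearly all actives have a fitted effect of over 55% in size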
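Viability of the 2HG-overproducing fibrosarcoma line after 48 hours of compound exposure at 37 degrees C was determined by luminescence with CellTiter-Glo, and concentration-effect curves were then fitted and categorized.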
ALOX12 inh – inhibitors of human 12S-lipoxygenase ALOX12 | P18054 | purified 12hLO, xylenol orange hydroperoxide absorbance | Potency, µM (titrated, usually from 108 µM), for the others: top-dose activity change, negative = inhibition, most hits filed as inhibitors | 580,000 tested, 1.1% active | AID 1671190; further: potency means the concentration at half of the fitted maximal effect
Target sequence (P18054 whole entry, looked up): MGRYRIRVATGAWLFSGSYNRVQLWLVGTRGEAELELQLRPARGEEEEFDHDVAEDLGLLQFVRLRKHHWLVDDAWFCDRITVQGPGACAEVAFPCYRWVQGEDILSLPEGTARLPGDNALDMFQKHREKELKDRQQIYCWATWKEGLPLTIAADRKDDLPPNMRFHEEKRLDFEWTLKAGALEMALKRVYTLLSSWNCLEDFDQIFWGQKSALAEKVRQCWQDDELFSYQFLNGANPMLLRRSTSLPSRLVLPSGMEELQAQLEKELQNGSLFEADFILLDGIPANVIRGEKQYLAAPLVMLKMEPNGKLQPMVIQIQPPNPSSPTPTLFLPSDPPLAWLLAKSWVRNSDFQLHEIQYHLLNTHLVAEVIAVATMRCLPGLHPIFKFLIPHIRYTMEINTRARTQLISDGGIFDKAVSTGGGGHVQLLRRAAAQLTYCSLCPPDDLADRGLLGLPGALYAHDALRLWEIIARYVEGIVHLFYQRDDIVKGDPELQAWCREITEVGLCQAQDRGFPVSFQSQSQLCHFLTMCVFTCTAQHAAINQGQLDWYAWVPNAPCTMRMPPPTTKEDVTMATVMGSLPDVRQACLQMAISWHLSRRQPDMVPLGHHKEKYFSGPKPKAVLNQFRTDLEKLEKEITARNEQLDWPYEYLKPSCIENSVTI
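Hydroperoxide product was detected by ferrous iron/xylenol orange as the 573 to 405 nm absorbance ratio. Arachidonic acid at 40 uM (final) was turned over for 30 min at room temperature by 150 nM human 12hLO, pH 7.0 Hepes buffer, after 15 min compound preincubation.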
DT40 TDP1 no CPT – qHTS for Inhibitors of human tyrosyl-DNA phosphodiesterase 1 (TDP1): qHTS in cells in absence of CPT; DT40 Tdp1-/- hTDP1 cells, no CPT, ATP luminescence, 48 h; Potency, µM (series often up to 46.2 µM), inactives show top-dose activity change, negative = growth inhibition, most hits filed as inhibitors; 420,000 tested, 15% active; further: potency means the concentration at half of the fitted maximal effect; nearly all actives have a fitted effect of over 55% in size
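No-CPT arm: Tdp1-/-;hTDP1 DT40 cells (400/well) plus compounds, incubated ≥48 hr at 37 °C. Readout CellTiter-Glo luminescence.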
* marks the source's active call; other numbers are inactive results; u = inconclusive; x = not tested or not shown; [ ] = dose if it differs, or a comment. Unless noted, the call rests on the fitted dose curve; in most records, active means well fitted curve in the direction sought with a large enough effect; inconclusive means small, poorly fitted or top-dose-only effect, or another doubt; inactive means no such curve, though single readings can be large; an effect the other way counts as inactive or inconclusive. Unless noted, on the % scale 0 is the no-effect control and ±100 the full control effect.

SMILES	HT1080 IDH1KD tx	IL1B secr inh	DT40 TDP1 CPT	HT1080-NT tox	ALOX12 inh	DT40 TDP1 no CPT
N#CCOc1ccc2c(=O)c(-c3ccccc3)c(C(F)(F)F)oc2c1	x	x	x	x	-2.7%	x
COc1cc(CNCCSc2nnnn2C)cc(Br)c1OCc1ccc(F)cc1	u	-50.4*	u	u	1.2%	25.9µM*
C#CCN(C)Cc1nc(C2(O)CCN(CC3CCCCC3)CC2)cs1	x	x	x	x	35.8%[176 µM]	x
COc1ccc(C(=O)Nc2oc3ccccc3c(=O)c2-c2ccc3c(c2)OCO3)cc1	x	x	x	x	10.7%	x
CCOc1ccccc1N1Cc2cc(C)c(C)cc2C1	-2.8%	4.4	25.9µM*	0.0%	u	u
Cc1onc(-c2ccc(Cl)cc2)c1-c1ccnn1S(=O)(=O)c1cccc(C(F)(F)F)c1	-24.6%	-19.9	u	-5.6%	18.7%	23.1µM*
COc1cccc(-c2nnc(NC(=O)CCS(=O)(=O)c3ccc(C)cc3)o2)c1	-1.6%	u	u	2.4%	16.0%	u
O=c1c2cnc(N3CCCCC3)nc2ccn1-c1ccc(F)cc1	x	x	x	x	16.2%	x
CC(C)Nc1nc(-c2ccccc2CO)c2sccc2n1	0.0%	-16.8	u	0.0%	-1.1%	-16.1%
COC(=O)Nc1cc(C(=O)OC)ccc1C	x	x	x	x	14.8%	x
Cc1ccc(NC(=S)N(CCN(C)C)C(C)c2ccco2)cc1C (stereo unspecified)	12.9%	-18.6	18.4µM*	8.0%	32.4%	u
Clc1ccccc1NN=Cc1ccccn1	u	0.0	-6.3%	-10.3%	u	-28.4%
CCN1C(=O)[C@@H]2[C@@H](c3ccc(-c4ccc(C(C)=O)cc4)cc3)N3CCCC[C@@]3(C(=O)OC)[C@@H]2C1=O	2.7%	-0.4	16.4µM*	-1.3%	6.1%	18.4µM*
Cc1ccc(-c2cc(C(=O)O)c3cc(Br)ccc3n2)cc1C	x	x	x	x	3.8%	x
O=C(NCCN1Cc2ccccc2OC(c2ccsc2)C1)c1cncs1 (stereo unspecified)	x	x	-48.2%[9.04 µM]	x	26.9%	-93.1%
O=C(Cn1nc(C(=O)O)c2ccccc2c1=O)NC(=O)c1ccc(Cl)cc1	x	x	x	x	17.9%	x
CC[n+]1c(/C=C/c2ccc(N(C)C)cc2)ccc2ccccc21	10.3µM*	-98.9*	0.164µM*	10.3µM*	u	0.146µM*
OC(c1ccccc1)(C1CCCCC1)C(CN1CCOCC1)c1ccccc1 (stereo unspecified)	u	-1.8	18.4µM*	u	u	23.1µM*
Cc1nn(C)c(C)c1CN(Cc1nc(CCC(C)C)no1)C(C)C	u	-6.3	2.31µM*	-13.3%	-0.6%	0.581µM*
CC1=C(C(=O)OCC2CCCO2)C(c2ccccc2)C2=C(CCCC2=O)N1 (stereo unspecified)	7.7%	6.1	1.7%	2.1%	-27.7%	9.4%
CN(C)S(=O)(=O)c1cccc(NC(=O)c2ccc(S(=O)(=O)N3CCCCC3)cc2)c1	-6.4%	1.8	u	-9.3%	-8.5%	u
CCOC(=O)CN1C(=O)CSc2ccc(S(=O)(=O)N3CCCC3)cc21	16.8%	-51.8*	-13.3%	23.7%	-8.0%	u
CCCNC(=O)C12CC3CC(C1)CC(c1ccc(C)cc1)(C3)C2	x	x	x	x	11.6%	x
C=CCC[C@@H](Cc1ccc(F)cc1)C(=O)OC[C@@H](Cc1ccccc1)NC(=O)[C@H](CC=C)CC(=O)NCCO	-1.2%	-25.2	9.2µM*	0.4%	17.9%	13µM*
O=C(CCS(=O)(=O)c1ccc(Cl)cc1)N1CCN(c2nc3ccc(Cl)cc3s2)CC1	x	x	x	x	-24.0%	x
SMILES	HT1080 IDH1KD tx	IL1B secr inh	DT40 TDP1 CPT	HT1080-NT tox	ALOX12 inh	DT40 TDP1 no CPT
O=c1n(-c2ccc(F)cc2F)nc2n1CCN(Cc1cccc3ccccc13)C2	x	x	x	x	28.2µM*	x
C#CCOCCOCCOCCNc1nc(N2CCN(C(=O)CCCCCCCCCCNC(=O)Cn3cc(C[C@@H](C)O)nn3)CC2)nc(N2CCN(C(=O)CCCCCCCCCCNC(=O)[C@H](CCCCN)n3cc(CCCC(=O)O)nn3)CC2)n1	2.0%	u	u	24.5%	u	1.4%
CC(C)c1ccc(NC(=O)C2(C)Cc3c(-c4ccc5c(c4)OCO5)ccnc3O2)cc1 (stereo unspecified)	-13.6%	57.2	23.1µM*	-20.8%	-11.3%	u
Cc1ccc(C)n1-c1ccc(NC(=O)c2ccccc2)cc1	-20.3%	-53.0*	u	-5.9%	-18.3%	u
CN(Cc1ccccc1)Cc1c[nH]c2ccccc12	-0.2%	u	5.8µM*	-8.3%	-28.7%	20.6µM*
Cc1ccc(-c2cnc(CCC(=O)NCC(CC(C)C)N3CCOCC3)o2)cc1C (stereo unspecified)	x	x	x	x	-20.3%	x
CCC(C)(C)C1CCC2(CC1)NC(=O)N(CC(=O)NC(C)CCc1ccccc1)C2=O (stereo unspecified)	-3.0%	-4.7	u	-2.9%	-18.9%	11.6µM*
Cc1ccc(S(=O)(=O)N2CCN(c3ncnc4sccc34)CC2)cc1C	u	-17.6	5.8µM*	u	2.1%	5.8µM*
CCOC(=O)C1CCCN(C(=O)c2cc3cc(F)ccc3[nH]2)C1 (stereo unspecified)	2.9%	29.0	u	-4.1%	363.2%	u
CCN(Cc1cc2ccccc2[nH]c1=O)C(=O)c1cccc(Cl)c1	x	x	x	x	-2.2%	x
COc1ccc2c(c1)c(CN1C[C@@H](C(N)=O)[C@H](c3nc(C)no3)C1)cn2C(C)C	x	x	x	x	27.3%	x
CCc1ccc2oc(=O)cc(CN3CCN(C)CC3)c2c1	x	x	x	x	20.9%	x
CCc1ccc(NC(=O)N(CCN2CCOCC2)Cc2ccc3c(c2)CCCN3CC)cc1	u	-16.2	u	-8.2%	-26.8%	u
Cc1cc(C)c2c(NC(=O)CCl)nn(C)c2n1	u	-97.8*	13µM*	u	3.1%	11.6µM*
O=C1CC(c2cccc([N+](=O)[O-])c2)c2c(ccc3ccccc23)N1 (stereo unspecified)	11.6µM*	-20.9	13µM*	u	13.7%	8.2µM*
CC1(C(=O)NS(=O)(=O)c2ccccc2)CCN1C(=O)CC(c1ccccc1)c1ccccc1 (stereo unspecified)	8.8%	23.1	u	3.1%	7.1%	u
O=C(O)C1CCN(C(=O)Cn2ccc3c(Cl)cccc32)CC1	x	x	x	x	-25.9%	x
O=C(NCCc1ccccc1)Nc1cccc(Cl)c1	-16.4%	-16.0	16.4µM*	-12.7%	32.9%	u
O=C(N/N=C/c1ccc(Br)s1)c1cccs1	-5.2%	10.2	16.4µM*	-14.8%	191.1%	20.6µM*
